Among all 53,000 sequences or so, about 3,700 (7%) were called active.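 Rule for the calls: active = gene knockdowns whose robust z-score for IL-1 alpha signal is at least 2 or at most -2, so actives lie on both sides; inactive = the rest.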 Shown is part of a subset that was picked to be rich in actives.

This assay is described as follows: Components of the Cytosolic LPS Sensing Pathway: Gene Identification via Genome-wide siRNA Screen.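 Note: robust z of the log signal after scaling to non-targeting control siRNA wells of the plate.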 To be noted: RAW264.7 macrophages, IL-1a HTRF, actives lie on both sides, screened at 100 nM (by protocol), cells primed 5 h with Pam3CSK4 first. In outline:
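RAW264.7 mouse macrophages reverse-transfected with single siRNAs (100 nM final) for 48h, primed with Pam3CSK4 for 5 hours, then transfected with LipidA for 24 hour. Supernatant IL-1a read by HTRF; values normalized to negative-control median, log-transformed robust z-scores.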
Consider GGACACGUUUCUGUGUUGUTT against Tspan32, for which the z-score was 0.304 (inactive).
Then GGCAAUGCACUUAUAACUCTT against Olfr118, with 0.389 (inactive).
On to GGUCCAUGAUUGAAACACGTT against Srpr, for which the z-score was 0.798 (inactive).
Turning to GGACAGAUAGGAUUAGAGATT against Igfbp5, the z-score was 0.215 (inactive).
Then GGAGUGGAAGAAGAAGUAUTT against Agap3, with 0.177 (inactive); and GGCUACACUCUGACAGCACTT against Znhit2, with -0.666 (inactive).
On to GCGAGUCUCACAUCAGUGATT against Tshz3, for which the z-score is 2.68 (active).
Then GGAGAAGUUCCCUAACAUGTT against Ppan, with -1 (inactive); and GGAUGACAAAAAUUUCAAGTT against St14, with -0.283 (inactive).
Then GGUUCACGGGUUCUAAGAUTT against Eif1b, with 2.35 (active).
Then GGGAUACAAUGUAACAUACTT against L1cam, with -0.0915 (inactive).
With GGAUCCUCUUGAUCAAGCUTT against Vps53, the z-score was -0.891 (inactive).
Under GGAGAGGUGGUAUUGUUGGTT against Olfr1297 stands 0.29 (inactive).
Then GGAUUGGUUCAUGACCUGATT against Trim52, with -0.814 (inactive); and GGAAGGAAAUGUGUGAAAUTT against 4930555G01Rik, with -0.194 (inactive); and GGAAUGGUCCCUCCAAUGATT against Prpf40b, with 2.38 (active).
Take GGGAAUCAUUAAAUAGGAUTT against Arhgap26: the z-score was -0.163 (inactive).
Under “GGUGGAAGAGGUCAAAUAATT against Denr” stands 1.05 (inactive); under GCUACAGCUAUAUCGCUAUTT against Cnot8, 0.625 (inactive); under UUCACUGUAAGAAUUGUCUTT against Vmn1r93, -2.11 (active).
For the sequence GGUCAAGCAAGUGUUGGUUTT against Gart, the z-score is -0.0147 (inactive).
Under GGCGAUCUUUGGAAUUAGATT against Ing3 stands 0.209 (inactive).
For the sequence GGAAAACCAGCACAAUUUATT against Cadm1, the z-score is 2.49 (active).
Then GGAAUCGAAACCAAUGUGUTT against Il1rl2, with -0.471 (inactive); and GGAUCUCCUUUUUUUUCAATT against Gabrr1, with 0.0887 (inactive).
Then GGUGGAGUUUCUCAAAAGCTT against Kcnc3, with 0.0264 (inactive).
With GGUCAUCAGCUUGUAACCATT against Mmadhc, the z-score was -1.37 (inactive).
On to GCUAGUUUAAGAGACUUUGTT against Nfatc2ip, for which the z-score was 0.234 (inactive).
Under GGCAAAAAUUUUUUCAUGCTT against Abcb4 stands -0.47 (inactive); under GCCAUAUCAACUAGUGCAGTT against Siglech, 2.36 (active).
As to “GCGAGCAUGAAGUUAGUAATT against C230029F24Rik”, the z-score was 0.914 (inactive).
In the case of GGUUUGUUGUUGUUUUUGGTT against Vezt, the z-score is 0.44 (inactive).
Then GGAACUCUUUUCCUAAAAUTT against Slco1a5, with -0.838 (inactive); and CCGCAUGUUUGGAAAGGAUTT against Cabp4, with -0.484 (inactive).
For the sequence GGUGUUUGCCUCAGAAAUCTT against Cdk17, the z-score was -0.676 (inactive).
Then GCUCAACUUCUGAAUUAUATT against Enpep, with 2.64 (active).
Under GGCUUUCGCUAGAAAACUCTT against Sftpc stands 0.531 (inactive); under GGAAAUGCAGUUGUGAAUGTT against Rab4a, -2.03 (active).
Regarding GGUCAUGAUCAAGACACAUTT against Tmem63c, the z-score is 0.371 (inactive).
As to GGUUAAGACCUUAAACAGATT against Prl4a1, the z-score was 0.0572 (inactive).
Consider “GGAAAGUUCCCAUGUUCUCTT against Mgat4f”, for which the z-score was 1.33 (inactive).
Then GCUGCUAUCCAGAAGGUAUTT against Egr2, with -2.04 (active); and GCUCCUUAGAGAGAGUAUUTT against Sod3, with -0.399 (inactive).
Turning to GGAAAGAGGAAUCAAGAAATT against Slc23a2, the z-score was -1 (inactive).
Under UACUCGUGGUGUUUGCAAGTT against Olfr1154 stands 0.873 (inactive).
Then GGAUGUGGAAUCAUGCUAUTT against Tnpo3, with 2.41 (active).
Under GGAAAAACUACUCAAGGAGTT against Evi5l stands -0.0731 (inactive); under GUACCUGAAUUGCUACCGATT against Ly6g5c, 0.8 (inactive); under GGUCACAAAGAAGAAUCACTT against Heg1, -2.31 (active).
Take GGACUAUAUGAGAUAAACUTT against Pask: the z-score is 0.371 (inactive).
Consider GGAAAUAAAGUCCAUAGAATT against B3gnt3, for which the z-score is 0.00261 (inactive).
Then GGAGAAUCAGGGUAGCACATT against Txnl4a, with -0.52 (inactive); and GGGUGGUGUUCCAUGACAGTT against Ubp1, with -1.82 (inactive); and GCAUCAUUGUCAAUCAUAUTT against Olfr578, with -2.25 (active).
Consider CCGACGGAUAGCUUGGAUGTT against Fgb, for which the z-score was -0.214 (inactive).
Under GGCAUGAUCAGCACAUCACTT against Rpap1 stands 0.578 (inactive).
For GGCUUCCUUCAGUGAGAAUTT against 1810065E05Rik, the z-score is -2.02 (active).
Then GGACUGGUCAGAGAUGGAUTT against Pced1a, with 5.33 (active).
Turning to GGUGCAUUUUCUAGAAUCATT against Usp45, the z-score is 0.933 (inactive).
Regarding GGAGCUGUUUCCAGUUCAGTT against Tomm40, the z-score is -1.12 (inactive).
Then GGAAAGAAACAGAAGCACATT against Il21, with -0.511 (inactive); and GGUACCUCUGUAUUCAGCCTT against Olfr121, with 0.78 (inactive); and GGUCUUUGUUAAGAAUCCUTT against Myo1f, with -0.496 (inactive).
Then GGAGAUUCGGACAAAGUGATT against Rhcg, with -1.31 (inactive); and CCUUGAGUGAAAGAAUUGATT against Tmprss11d, with -0.609 (inactive); and GCCAUGCUCACUGAACUUCTT against Nanp, with -2.3 (active).
Under GCCUUGGUACACUAAACUCTT against Rhcg stands -0.426 (inactive); under GGAGAACUUAAAGCACAAUTT against Plxnb1, 0.179 (inactive).
AACCAGUCCUUGAAAAGAGTT against Olfr128: the z-score was -1.01 (inactive).
Then UAGGAGAUAUCUGCUACCGTT against Fbxw16, with -2.53 (active); and GCCUUAGGAAAUUCUCAAUTT against Rbm12b2, with 0.334 (inactive).
Consider GGUAACUUUGAACUGAUCCTT against 1700030J22Rik, for which the z-score is -1.17 (inactive).
Turning to GAAAACUCAAACAGCAUAUTT against Vmn1r216, the z-score is 0.833 (inactive).
Then GCUCCCAUUAUCAUUCAAATT against D3Ertd751e, with 1.67 (inactive); and GGUAGAGCUGCACUUUGGATT against Hddc3, with -1.43 (inactive); and GGCAGAUGUGUUUGCUUUUTT against Pbk, with 3.51 (active).
Then “GGAGGACCAAGAGGACAUUTT against Tbl3”, with 0.468 (inactive).
Consider GCCUCAUUUGAUCAAUGUCTT against Actr2, for which the z-score was 1.86 (inactive).
Turning to CGCUAUGGUUUCUCAGCUUTT against Myh4, the z-score was -0.02 (inactive).
Under CGAGAUGUACCUUGAUACUTT against Idh3a stands 1.44 (inactive).
With CCACCUCCUCUCGAUACAATT against Zfp36, the z-score was 0.993 (inactive).
Take GGGCUCCUGAGCCUCUUAATT against Sprr1a: the z-score is 2.29 (active).
For CCUCAUCGACAUAAUGAUUTT against Samhd1, the z-score was -0.0182 (inactive).
Then GCUUCAGUGGCUACUCUUGTT against H2-M2, with 0.63 (inactive); and CCGGUAUUACAACAAGUACTT against Atp5j2, with 1.01 (inactive).
Take GGUAUUUAAUGGAAGCCUGTT against Acp7: the z-score is -0.537 (inactive).
Then GGAGAAAUUCUAUGGUAUUTT against 5031434C07Rik, with 2.18 (active); and GCAAACUAUAGGUGCGUUGTT against Dscc1, with 0.885 (inactive); and AUGUAUUGAGUCAGGCAUCTT against Olfr243, with 2.32 (active).
CCAGAGUUCUGGGAUUCCATT against Cyp2c66: the z-score was -0.948 (inactive).
In the case of GGAACAAGAAGAAGAAAAATT against Slco3a1, the z-score was -1.03 (inactive).
For GGGCUGUCUAAGAAUGCAATT against Nlrp14, the z-score is -2.08 (active).
Under GGUGAUUGGUGUAAAAUCUTT against Gdi2 stands -1.15 (inactive); under CCCAGCUUUCAUCCUUUGUTT against Emc7, 0.237 (inactive); under GGUCAAGAAUGUAGCUGAUTT against Atp6v0d1, -1.87 (inactive).
In the case of GGUCCAGUUGGAGAUGACATT against Ube2d3, the z-score was -1.04 (inactive).
Consider GGUCAAUGGCCACAAGUUCTT against Prkce, for which the z-score is 0.421 (inactive).
Under GCUGAAAACACACCUAGCATT against Gin1 stands 1.19 (inactive); under GCGGGUGAAAUACACCAAGTT against Trim28, -2.2 (active); under GGAGAAAGUCAAGACCCUCTT against Jund, 0.473 (inactive).
Under GGCCACCUUCUUUGAGGUATT against Snai1 stands 1.11 (inactive); under GGAUCUCUUUGUUAAUGGUTT against Mall, 0.715 (inactive).
For the sequence GGGCUGAUGUGGGCUAAAUTT against Tmem38a, the z-score was 2.47 (active).
Then GGAGAAAGCCAAAUUUAACTT against Slc17a6, with 0.103 (inactive).
With GGCCGUUUCACUACCAUUCTT against Ier2, the z-score was 0.259 (inactive).
GGUUAAACCCUCUUCUCAUTT against Uhrf2: the z-score was -0.645 (inactive).
Under GCUUCUGUAAAUCCCAUAUTT against Olfr26 stands -0.0814 (inactive); under GCAGUUGAGUCCACCUCAATT against Ccdc187, 2.18 (active).
